In PubChem BioAssay (NCI):
The panel holds about 83,000 compounds, 20% with a hit somewhere; the sample as a whole holds those more often.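 Method: cells in 96-well plates; compound added at one concentration; 48 h incubation; percent growth measured; values under 10 scored active.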 A number with no mark means an inactive call. The source made the active and inactive calls.

Each molecule was assayed on HCC-2998 colon (assay: NCI-60 one-dose screen, 48 h (100 = growth as untreated, 0 = no growth, -100 = all killed)). Conditions: 10 µM unless noted.
Protocol: Growth inhibition of the HCC-2998 human tumor cell line is measured as a screen for anti-cancer activity. Cells are grown in 96 well plates and exposed to the test compound for 48 hours. Compounds are tested at a single concentration, which is 10^-5 M for most compounds. The reported endpoint is percent growth (GI% or GIPRCNT), where numbers from 0 - 100% represent growth inhibition, and numbers from -100% - 0 represent cell death. For example, a value of 40 represents 60% growth inhibition. A value of 0 means no net growth occurred over the course of the experiment. A value of -40 indicates 40% of cells at the beginning of the experiment died by the end of the experiment. A value of -100 means all cells are dead at the end of the experiment.
NCI-60 Human Tumor Cell Lines Screen was performed using the standard one-dose NCI protocol, which is described in more detail at https://dtp.cancer.gov/discovery_development/nci-60/default.htm.
Compounds with GIPRCNT values below 10 were considered active. Activity score was based on GIPRCNT using the following formula: […]
Score is 0 for GIPRCNT values of 100 or above, 50 for GIPRCNT values of 0, and 100 for GIPRCNT values of -100.
For `CC1=NN(c2ccc(S(=O)(=O)O)cc2Cl)C(=O)C1`, the growth was 83.1%. In the case of `Cn1cc(-c2csc(-c3cn(CCN)c4ccc(F)cc34)n2)c2cccnc21`, the growth is reported as 91.1%. In the case of `O=C1Nc2ccccc2/C1=C/c1cn(CCCn2c3ccccc3c(=O)c3ccccc32)c2ccccc12`, the growth is reported as 96.3%. With `Oc1cccc2ccc(N/N=C/c3cc(CN4CCCCC4)c(O)c4ncccc34)nc12` the growth was 5.61% (active). Work on `C=C(C)[C@@H]1CC[C@]2(C)[C@H](CC=C3[C@@H]4CC(C)(C)CC[C@]4(C=O)CC[C@]32C)[C@@]1(C)CCCN` yielded a growth of 40.1%. For `CC1(C)CC[C@]2(CO)CC[C@]3(C)C(=CC[C@@H]4[C@@]5(C)CC[C@H](NCO)C(C)(C)[C@@H]5CC[C@]43C)[C@@H]2C1`, the growth was 6.82% (active). With `COc1cccc(-c2nn(-c3ccccc3)cc2-c2ccnc(NCCNS(=O)(=O)c3ccc(Cl)cc3)c2)c1` the growth was 19.5%. With `CSc1ccc(N(C)c2nc(C)nc3c2CCC3)cc1` the growth was 8.45% (active). `C#Cc1cc2c(N)c(C(=O)c3cc(OC)c(OC)c(OC)c3)[nH]c2cc1OC` was tested, and the growth was 64.3%. In the case of `Cn1cc(-c2csc(-c3cn(CCN)c4ccc(Br)cc34)n2)c2cccnc21`, the growth is reported as 97.9%. In the case of `N#CC1=C(N)Oc2c(c(N)nn2-c2ccccc2)C1c1ccc(Cl)cc1Cl` (stereo not given), the growth is reported as 106%. In the case of `CCCNc1nc(N(C)O)nc(N(C)O)n1`, the growth is reported as 24.5%. `COc1cc(-c2cc3cc(O)ccc3oc2=O)cc(OC)c1OC` showed a growth of 116%. Molecule `O=[N+]([O-])c1cccc(/C=N\Nc2ccccc2)c1` has a growth of 83.8%. In the case of `c1ccc(C2Cc3ccccc3C2=NC2CCCCC2)cc1` (stereo not given), the growth is reported as 108%. With `Clc1ccc(Cn2cc(-c3nc4ccc(Br)nc4n3Cc3ccc(Cl)cc3)c3cccnc32)cc1` the growth was 96.7%. `C=CC(=O)N[C@H](Cc1ccc(-c2cc(Cl)cc(Cl)c2)cc1)[C@H](O)[C@@H](O)C(=O)O` was tested, and the growth was 109%. `Cc1cc2nc3c4cc([N+](=O)[O-])cc([N+](=O)[O-])c4n(CCN(C)C)c3nc2cc1C` gave a growth of 88.2%. `CN1CCN(c2nc(-c3cccc4ccccc34)nc3sc4c(c23)CCCCCC4)CC1` showed a growth of 95.8%. For `COc1cc2nc(Cl)nc(Nc3cccc(C(=O)/C=C/c4ccc(Cl)cc4)c3)c2cc1OC`, the growth was 93.4%. Work on `O=C1C(=O)N(CCCCn2cc(-c3ccccc3)nn2)c2ccccc21` yielded a growth of 117%. `CC(C)(C)c1ccc(OP(=S)(N/N=C/c2ccccc2O)Oc2ccc(C(C)(C)C)cc2)cc1` gave a growth of 86.2%. For `CCN1CCN(C(=O)[C@@]2(C)CC[C@]3(C)CC[C@]4(C)C(=CC(=O)[C@@H]5[C@@]6(C)CC[C@H](OC7C[C@@H](O)[C@@H](O)C(C)O7)C(C)(C)[C@@H]6CC[C@]54C)[C@@H]3C2)CC1` (stereo not given in full), the growth was 37.7%. Molecule `Cn1cc(-c2nc(-c3c[nH]c4ncccc34)cs2)c2cc(Cl)ccc21` has a growth of 80.6%. For `COc1cc2c(cc1-c1c(C)noc1C)ncc1nc(C3CCC(F)(F)CC3)n([C@@H](C)COC(F)F)c12`, the growth was 52.3%. Molecule `Cc1cc(N2CCCC2)nc(N(CCNc2ccnc3cc(Cl)ccc23)Cc2ccco2)n1` has a growth of 76.6%. With `Cc1cc(N=O)cc(C(C)(C)C)c1O` the growth was 106%. `Cc1ccc(/C=C(\C#N)c2cc3ccccc3n2C)cc1` was tested, and the growth was 17.4%. For `COc1cc2c(cc1-c1c(C)noc1C)ncc1nc(C3CCCCC3)n([C@@H](C)COC(F)F)c12`, the growth was 50.5%. With `CC(CNc1nc(Nc2ccc(Cl)c(Cl)c2)nc(C(Cl)(Cl)Cl)n1)N(C)C` (stereo not given) the growth was -79.4% (active). For `CC(C)=CCC[C@](C)(O)[C@H]1CC[C@]2(C)[C@@H]1CC[C@@H]1[C@@]3(C)C/C(=C/c4ccc(Br)cc4)C(=O)C(C)(C)[C@@H]3CC[C@]12C`, the growth was 92%. `CC(C)/C=C/CC[C@](C)(O)[C@H]1CC[C@]2(C)[C@@H]1CC[C@@H]1[C@@]3(C)C/C(=C/c4cccc(C(F)(F)F)c4)C(=O)C(C)(C)[C@@H]3CC[C@]12C` was tested, and the growth was 104%. Molecule `Nc1c(C(=O)Nc2cccc(Br)c2)sc2nc3c(cc12)C(=O)CCC3` has a growth of 38.2%. In the case of `CC1=CC(=O)N(c2cccc3c(N4C(=O)C=C(C)C4=O)cccc23)C1=O`, the growth is reported as 105%. With `CC1(C)C=CC[C@]2(C)[C@H]3CC[C@@H]4[C@H]5[C@H](C(=O)/C=C/c6cccnc6)CC[C@]5(CO)CC[C@@]4(C)[C@]3(C)CC[C@@H]12` the growth was -66.8% (active). Work on `N#C/C(=C\c1ccc(-c2ccc(Br)cc2)o1)c1nc(-c2ccco2)cs1` yielded a growth of 34.1%. With `CCCCCCCC(=O)SCC/C=C/[C@@H]1CC(=O)NCc2cccc(n2)CN(Cc2ccc(Cl)cc2)CC(=O)N[C@@H](C(C)C)C(=O)O1` the growth was -24.2% (active). `O=C(/C=C\c1ccc2c(c1)OCO2)/C=C/c1ccc2c(c1)OCO2` showed a growth of 41.4%. For `C#CCN=C[C@]12CC[C@@H](C(=C)C)[C@@H]1[C@H]1CC[C@@H]3[C@@]4(C)CCC(=O)C(C)(C)[C@@H]4CC[C@@]3(C)[C@]1(C)CC2`, the growth was 78.1%. Work on `O=C(NC(Cc1cn(Cc2ccccc2)cn1)C(=O)O)OCC1c2ccccc2-c2ccccc21` (stereo not given) yielded a growth of 113%.
